Screens (PubChem BioAssay)
An excerpt weighted towards active compounds, which were near 2.5% of everything screened.
TDP43 rescue – TDP-43 toxicity inhibition in yeast | AID 652104 | 410,000 compounds, 1.8% hits | TDP-43 expressing yeast growth rescue, BacTiter-Glo, 24 h | Potency, µM (titrated, usually from 46.1 µM), hits mostly activators; note: nearly all actives have a fitted effect of over 50% in size
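Yeast cells expressing TDP-43 under galactose induction are exposed to compounds for 24 hr at 30 deg C. BacTiter-Glo luminescence measures growth, so protective compounds score as activators.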
Akt phos inh – Akt phosphorylation inhibition; Neuro2A IGF-stimulated pAkt S473 HTRF, 20 min; active compounds read low; activity change, % for hits at 50 µM; 360,000 compounds, 0.32% hits; AID 651550; in the data active = activity change below about -80%; inconclusive = mostly about -51% to -80%
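Single-point screen (50 µM final compound) in Neuro2A cells stimulated 20 min with 6 nM IGF at 37 deg C. After lysis, Ser473-phosphorylated Akt read by HTRF (ex 330 nm, em 615/665 nm) as the 665/615 ratio.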
CCT modulator – cytosolic chaperonin activity modulation; activity change, % (test concentration not listed), hits read low; purified chaperonin ATPase assay, HTRF ADP detection, 30 min; 360,000 compounds, 0.3% hits; AID 651819; in the data active = activity change below about -30%
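TRiC at 40 or 20 nM final (batch-dependent) in 30 mM Tris pH 7.4, 100 mM KCl, 5 mM MgCl2, 1 mM DTT, with compound at single 76 uM and 10 uM ATP, 30 min at 37 deg C. ADP detected by HTRF Transcreener, 665/615 ratio.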
Mito fusion yeast – blocks mitochondrial division or promotes mitochondrial fusion; AID 485298; Potency, µM (highest dose often 46.1 µM), actives largely listed as activators; 320,000 compounds, 0.23% hits; S. cerevisiae fusion-defective mutant growth rescue, CellTiterGlo 48 h; note: nearly all actives have a fitted effect of over 45% in size
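Luminescent cell viability in 1536-well qHTS format served as the measure of rescued growth in ts fusion-mutant S. cerevisiae cultured on non-fermentable YPEG for 48 hours at 37C.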
Apoferritin bind – candidate novel general anesthetic via apoferritin binding. Potency, µM (highest dose often 77.5 µM), hits mostly inhibitors. apoferritin/1-aminoanthracene competitive binding, fluorescence. 350,000 compounds, 0.074% hits. AID 485281. P02791; note: nearly all actives have a fitted effect of over 20% in size
Target sequence (P02791 2-175 limits assumed): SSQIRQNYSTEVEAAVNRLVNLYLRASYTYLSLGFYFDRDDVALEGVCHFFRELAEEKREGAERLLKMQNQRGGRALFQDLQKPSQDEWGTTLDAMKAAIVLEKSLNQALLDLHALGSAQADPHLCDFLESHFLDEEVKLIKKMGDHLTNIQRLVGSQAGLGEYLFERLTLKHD
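Read-out: endpoint 1-AMA fluorescence, excitation 380 nm and emission 535 nm, after compounds sit 10 min at room temperature with 10 uM horse-spleen apoferritin in 50% saturated 1-AMA/PBS. Values come from four-parameter Hill fits.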
aSyn rescue – rescues yeast growth from alpha-synuclein toxicity; Yeast expressing alpha-synuclein, growth rescue, BacTiter-Glo, 24 h; Potency, µM (titrated, usually from 46.1 µM), usual class: activators; 370,000 compounds, 0.14% hits; AID 652106; note: nearly all actives have a fitted effect of over 65% in size
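Galactose-induced alpha-syn yeast (OD600=0.02, raffinose-pregrown) + pinned cpd, 24 hr, 30 deg C; growth by BacTiter-Glo luminescence. Growth restoration scores as activation.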
Hits are given with their value; [ ] = dose if it differs, or a comment. Unless noted, calls come from the whole dose curve; as a rule, active = well fitted curve in the direction sought with a large enough effect; inconclusive = small, poorly fitted or top-dose-only effect, or another doubt; inactive = no such curve, though single readings can be large; an effect the other way counts as inactive or inconclusive.

For Cc1c(C(=O)N2CCN(Cc3ccc4c(c3)OCO4)CC2)sc2ncnc(N3CCN(c4ccccc4)CC3)c12 the results were TDP43 rescue inactive, Akt phos inh inactive, CCT modulator inactive, Mito fusion yeast inactive, Apoferritin bind inactive and aSyn rescue inactive.
For CC(CNC(=O)c1cnn(-c2ccc(F)cc2)c1-n1cccc1)c1ccccc1 (centres undefined) the results were TDP43 rescue inactive, Apoferritin bind inactive and aSyn rescue inactive.
C[n+]1ccnc2ccccc21 was read as aSyn rescue inactive.
O=C(C/C=N/OCc1ccccc1F)c1cnc(-c2ccc(Cl)cc2)s1 was read as TDP43 rescue inactive, Akt phos inh inactive, CCT modulator inactive, Mito fusion yeast inactive, Apoferritin bind inconclusive and aSyn rescue inactive.
CC(=O)NC1C(=O)N=C(SCC(=O)Nc2ccc(C(F)(F)F)cc2Cl)NC1=O (centres undefined) was read as TDP43 rescue inactive, Akt phos inh inactive, CCT modulator -53.3, Mito fusion yeast inactive, Apoferritin bind inactive and aSyn rescue inactive.
CCNc1nc(-c2sc(NC(=O)C(C)(C)C)nc2C)c(-n2cc(-c3ccccc3)nn2)s1 was read as TDP43 rescue 28.2µM, Akt phos inh inactive, CCT modulator inactive and aSyn rescue inactive.
For CCOC(=O)N1CCN(C(=O)c2oc3ccc(S(=O)(=O)N4CC(C)CC(C)C4)cc3c2C)CC1 (centres undefined) the results were TDP43 rescue inactive, Akt phos inh inactive, CCT modulator inactive, Mito fusion yeast inactive, Apoferritin bind inactive and aSyn rescue inactive.
`Cc1cccc(-c2nnc(SCc3ccccc3)o2)c1` gave TDP43 rescue 11µM, Akt phos inh inactive, CCT modulator inactive, Mito fusion yeast inactive, Apoferritin bind inconclusive and aSyn rescue inactive.
NC12CCc3c(no[n+]3[O-])C1(O)CC(c1ccccc1)=[N+]2[O-] (centres undefined) was read as TDP43 rescue inactive, Akt phos inh inactive, CCT modulator inactive, Mito fusion yeast inactive, Apoferritin bind inactive and aSyn rescue inactive.
C=C(c1ccc2nc(NC(=O)OC)[nH]c2c1)c1cccs1 was read as TDP43 rescue 20µM, Akt phos inh inactive, CCT modulator inactive and aSyn rescue inactive.
`CCOC(=O)c1ccc(S(=O)(=O)NCC(c2ccc(N(C)C)cc2)c2c[nH]c3ccccc23)cc1` (centres undefined) gave TDP43 rescue 3.2µM, Akt phos inh inactive, CCT modulator inactive, Mito fusion yeast inactive, Apoferritin bind inactive and aSyn rescue inactive.
`COc1ccccc1-c1nnc(C2CCN(S(=O)(=O)c3ccc(CC(C)C)cc3)CC2)o1` gave TDP43 rescue inactive and Apoferritin bind inactive.
For COc1ccc(CCNC(=S)NC(=O)c2cccc([N+](=O)[O-])c2)cc1OC the results were TDP43 rescue 12.6µM, Akt phos inh inactive, CCT modulator inactive, Mito fusion yeast inactive, Apoferritin bind inconclusive and aSyn rescue inactive.
`CCc1sc(C(=O)Nc2nccs2)cc1C` gave TDP43 rescue inactive, Akt phos inh inactive, CCT modulator inactive, Mito fusion yeast inactive, Apoferritin bind inactive and aSyn rescue inactive.
`CC1(C(=O)NS(=O)(=O)c2ccc(Cl)cc2)CCN1C(=O)C1(c2ccccc2)CCCC1` (centres undefined) gave TDP43 rescue 14.1µM, Akt phos inh inactive, CCT modulator inactive and aSyn rescue inactive.
Screening CCOC(=O)CNC(=S)N(Cc1ccccc1)Cc1cccnc1 returned TDP43 rescue inactive[9.22 µM], Akt phos inh inactive, CCT modulator -34, Mito fusion yeast inactive, Apoferritin bind inactive and aSyn rescue inactive.
Screening Cc1nnc(SCC2=C(C(=O)O)N3C(=O)C(NC(=O)Cn4cnnn4)[C@@H]3SC2)s1 (some centres undefined) returned Apoferritin bind inactive.
`CN(C)c1ccc(/C=C2\C=Cc3ccccc32)cc1F` gave aSyn rescue inactive.
Screening O=C(O)C=C1CCN(c2ncc(C(F)(F)F)cc2Cl)CC1 returned TDP43 rescue 13µM, Akt phos inh inactive, CCT modulator inactive, Mito fusion yeast inactive, Apoferritin bind inactive and aSyn rescue inactive.
For CCOC(=O)c1c(Nc2ccc(O)cc2)nnc(-c2ccccc2)c1-c1ccccc1 the results were TDP43 rescue inactive, Apoferritin bind inconclusive and aSyn rescue inactive.
COc1cccc(S(=O)(=O)Nc2ccc(C(O)(C(F)(F)F)C(F)(F)F)cc2)c1 was read as TDP43 rescue inactive, Akt phos inh inactive, CCT modulator inactive and aSyn rescue inactive.
Screening Nc1nc(N)c2[nH]c(-c3ccccc3)nc2n1 returned TDP43 rescue 13µM, Akt phos inh inactive, CCT modulator inactive, Mito fusion yeast inactive, Apoferritin bind inactive and aSyn rescue inactive.
c1ccc(-c2ccc(-c3csc4ncnc(Sc5nnnn5-c5ccccc5)c34)cc2)cc1 was read as aSyn rescue inactive.
Screening C/C(=N\Nc1ccc(C(=O)O)cc1)c1ccc(Br)cc1 returned TDP43 rescue 10µM, Akt phos inh inactive, CCT modulator inactive, Mito fusion yeast inactive, Apoferritin bind inactive and aSyn rescue inactive.
For Cc1ccc(C2CC(c3cccs3)=NN2C(=O)CSc2nc(=O)n3ccc(C)cc3n2)cc1 (centres undefined) the results were Mito fusion yeast inactive.
For Fc1cccc(C[n+]2csc3ccccc32)c1 the results were TDP43 rescue 3.5µM, Akt phos inh inactive, CCT modulator inactive, Mito fusion yeast inactive, Apoferritin bind inconclusive and aSyn rescue inactive.
C=C(C)C1CCC(C)C(OC(C)=O)C1 (centres undefined) was read as Apoferritin bind inactive.
COc1cc2nc(N3CCCN(C)CC3)nc(NC3CCN(Cc4ccccc4)CC3)c2cc1OC was read as Mito fusion yeast inactive and aSyn rescue inactive.
Screening CCCCCC(=O)NNC(=S)NC(=O)c1ccccc1[N+](=O)[O-] returned TDP43 rescue inconclusive, Akt phos inh inactive, CCT modulator inactive, Mito fusion yeast inactive, Apoferritin bind inactive and aSyn rescue inactive.
CCOC(=O)N1CCN(c2ccc(S(=O)(=O)N3CCC(C)CC3)cc2[N+](=O)[O-])CC1 was read as TDP43 rescue 22.4µM, Akt phos inh inactive, CCT modulator inactive, Mito fusion yeast inactive and aSyn rescue inactive.
Screening Cc1ccccc1C(=O)NNC(=S)NC(=O)c1ccc(Cl)cc1Cl returned TDP43 rescue 10µM, Akt phos inh inactive, CCT modulator inactive, Mito fusion yeast inactive, Apoferritin bind inactive and aSyn rescue 1.58µM.
Cc1c(C(=O)N2CCN(c3cccc(Cl)c3)CC2)cccc1[N+](=O)[O-] was read as TDP43 rescue 22µM, Akt phos inh inactive, CCT modulator inactive, Mito fusion yeast inactive, Apoferritin bind inconclusive and aSyn rescue inactive.
